Results on 2 molecules are retold here after ChEMBL document CHEMBL2218924, “A broad activity screen in support of a chemogenomic map for kinase signalling research and drug discovery” (Biochem J, 2013).

What is called residual activity is the signal under treatment as a percentage of the control signal.

In test [1] the target is Death-associated protein kinase 1 (Homo sapiens) (UniProt P53355). The note with it: at 10 µM.
For test [2], the target named is Death-associated protein kinase 2 (Homo sapiens) (UniProt Q9UIK4). The note with it: at 1 µM.
Chain of Death-associated protein kinase 2 (Homo sapiens) (Q9UIK4 whole entry, looked up): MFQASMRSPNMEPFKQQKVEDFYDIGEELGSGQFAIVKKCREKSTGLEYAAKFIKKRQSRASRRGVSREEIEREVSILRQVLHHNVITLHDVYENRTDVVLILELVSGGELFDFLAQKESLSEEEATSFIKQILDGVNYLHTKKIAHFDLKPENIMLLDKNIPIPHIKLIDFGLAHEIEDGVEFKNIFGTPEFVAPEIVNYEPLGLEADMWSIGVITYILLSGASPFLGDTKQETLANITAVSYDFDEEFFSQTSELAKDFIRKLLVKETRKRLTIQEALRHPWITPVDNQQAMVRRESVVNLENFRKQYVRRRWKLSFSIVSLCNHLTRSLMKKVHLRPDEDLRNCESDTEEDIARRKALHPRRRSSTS
Test [3] shares this target. The note with it: at 10 µM.
The target of test [4] is T1, Serine/threonine-protein kinase DCLK2 (Homo sapiens) (UniProt Q8N568).
T1 sequence (whole entry): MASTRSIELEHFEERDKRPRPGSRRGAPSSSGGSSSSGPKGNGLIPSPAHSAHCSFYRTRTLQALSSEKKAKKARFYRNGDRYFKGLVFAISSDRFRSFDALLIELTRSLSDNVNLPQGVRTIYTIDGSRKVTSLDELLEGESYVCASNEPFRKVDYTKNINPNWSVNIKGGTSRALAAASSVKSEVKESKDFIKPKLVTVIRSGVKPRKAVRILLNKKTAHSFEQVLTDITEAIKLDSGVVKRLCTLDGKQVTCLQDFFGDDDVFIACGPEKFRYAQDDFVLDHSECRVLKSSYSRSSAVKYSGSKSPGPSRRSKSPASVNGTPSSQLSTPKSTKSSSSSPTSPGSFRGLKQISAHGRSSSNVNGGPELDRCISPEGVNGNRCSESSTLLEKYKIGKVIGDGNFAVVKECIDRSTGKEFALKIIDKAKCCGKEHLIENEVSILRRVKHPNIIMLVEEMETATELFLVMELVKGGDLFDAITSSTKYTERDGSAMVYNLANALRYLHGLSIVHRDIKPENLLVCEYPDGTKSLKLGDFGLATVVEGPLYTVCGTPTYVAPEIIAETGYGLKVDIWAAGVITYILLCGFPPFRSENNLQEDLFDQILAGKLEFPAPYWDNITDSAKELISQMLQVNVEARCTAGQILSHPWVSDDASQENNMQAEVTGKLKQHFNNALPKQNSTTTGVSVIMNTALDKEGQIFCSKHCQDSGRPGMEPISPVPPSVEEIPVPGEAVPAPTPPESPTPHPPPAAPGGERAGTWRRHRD
Particulars: at 1 µM.

In test [5] the target is T1, Serine/threonine-protein kinase DCLK2 (Homo sapiens). The note with it: at 10 µM.
For test [6], the target named is T2, Discoidin domain-containing receptor 2 (Homo sapiens) (UniProt Q16832).
T2 sequence (whole entry): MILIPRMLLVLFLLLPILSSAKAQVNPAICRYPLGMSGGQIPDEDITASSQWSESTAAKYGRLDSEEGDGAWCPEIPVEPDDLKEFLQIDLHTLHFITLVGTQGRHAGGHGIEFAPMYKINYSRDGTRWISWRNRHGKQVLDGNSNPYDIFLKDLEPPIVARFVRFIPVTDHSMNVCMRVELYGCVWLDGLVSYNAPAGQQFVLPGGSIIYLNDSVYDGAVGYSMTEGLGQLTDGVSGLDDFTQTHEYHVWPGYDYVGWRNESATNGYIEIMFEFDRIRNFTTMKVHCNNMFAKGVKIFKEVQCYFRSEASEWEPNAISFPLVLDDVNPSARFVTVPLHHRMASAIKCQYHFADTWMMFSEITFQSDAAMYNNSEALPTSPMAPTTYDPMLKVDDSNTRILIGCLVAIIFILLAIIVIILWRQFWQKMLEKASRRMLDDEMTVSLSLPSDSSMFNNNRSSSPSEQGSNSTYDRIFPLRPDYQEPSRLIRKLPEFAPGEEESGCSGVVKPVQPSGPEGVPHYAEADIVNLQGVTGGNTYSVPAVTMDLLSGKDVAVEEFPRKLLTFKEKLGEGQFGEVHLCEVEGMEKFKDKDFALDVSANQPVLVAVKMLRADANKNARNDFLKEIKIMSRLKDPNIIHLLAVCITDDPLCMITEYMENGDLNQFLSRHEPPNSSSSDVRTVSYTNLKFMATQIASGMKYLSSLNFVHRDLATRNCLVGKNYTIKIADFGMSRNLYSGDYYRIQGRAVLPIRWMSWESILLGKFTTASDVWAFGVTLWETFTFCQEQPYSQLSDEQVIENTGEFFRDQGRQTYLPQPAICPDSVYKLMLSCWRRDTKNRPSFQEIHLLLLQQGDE
Particulars: at 1 µM.

Test [7] deals with T2, Discoidin domain-containing receptor 2 (Homo sapiens). Particulars: at 10 µM.
For test [8], the target named is T3, Myotonin-protein kinase (Homo sapiens) (UniProt Q09013).
T3 sequence (whole entry): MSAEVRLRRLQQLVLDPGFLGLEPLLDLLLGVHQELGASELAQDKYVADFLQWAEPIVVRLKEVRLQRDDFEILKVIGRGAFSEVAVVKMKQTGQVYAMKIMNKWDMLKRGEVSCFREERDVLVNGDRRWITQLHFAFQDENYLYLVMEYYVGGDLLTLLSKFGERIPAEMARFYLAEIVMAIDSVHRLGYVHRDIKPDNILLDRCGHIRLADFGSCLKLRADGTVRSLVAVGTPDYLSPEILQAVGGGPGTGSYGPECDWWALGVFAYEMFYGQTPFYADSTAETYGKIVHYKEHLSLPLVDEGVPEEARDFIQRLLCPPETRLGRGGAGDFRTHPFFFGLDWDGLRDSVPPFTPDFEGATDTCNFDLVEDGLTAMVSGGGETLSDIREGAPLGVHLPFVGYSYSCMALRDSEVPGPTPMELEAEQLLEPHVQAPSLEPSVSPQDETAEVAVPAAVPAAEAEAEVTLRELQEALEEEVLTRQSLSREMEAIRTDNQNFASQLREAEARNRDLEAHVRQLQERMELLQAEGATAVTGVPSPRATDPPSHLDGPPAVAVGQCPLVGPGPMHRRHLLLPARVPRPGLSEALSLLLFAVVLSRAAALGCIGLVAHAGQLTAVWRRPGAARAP
The note with it: at 1 µM.

Test [9] concerns the target T3, Myotonin-protein kinase (Homo sapiens). The note with it: at 10 µM.
In test [10] the target is T4, Serine/threonine-protein kinase 17A (Homo sapiens) (UniProt Q9UEE5).
T4 sequence (whole entry): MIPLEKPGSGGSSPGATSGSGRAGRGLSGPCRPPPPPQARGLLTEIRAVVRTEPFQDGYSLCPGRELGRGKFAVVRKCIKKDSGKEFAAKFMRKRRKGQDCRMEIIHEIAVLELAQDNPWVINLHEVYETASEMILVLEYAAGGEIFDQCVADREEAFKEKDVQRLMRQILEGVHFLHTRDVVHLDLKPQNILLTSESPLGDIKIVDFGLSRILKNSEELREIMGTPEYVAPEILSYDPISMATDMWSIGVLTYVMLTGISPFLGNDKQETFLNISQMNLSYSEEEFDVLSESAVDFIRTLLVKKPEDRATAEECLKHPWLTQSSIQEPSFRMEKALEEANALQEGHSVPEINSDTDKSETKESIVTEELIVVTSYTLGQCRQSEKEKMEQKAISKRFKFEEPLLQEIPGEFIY
The note with it: at 1 µM.

Test [11] has as its target T4, Serine/threonine-protein kinase 17A (Homo sapiens). The note with it: at 10 µM.
The target in test [12] is T5, Dual specificity tyrosine-phosphorylation-regulated kinase 2 (Homo sapiens) (UniProt Q92630).
T5 sequence (whole entry): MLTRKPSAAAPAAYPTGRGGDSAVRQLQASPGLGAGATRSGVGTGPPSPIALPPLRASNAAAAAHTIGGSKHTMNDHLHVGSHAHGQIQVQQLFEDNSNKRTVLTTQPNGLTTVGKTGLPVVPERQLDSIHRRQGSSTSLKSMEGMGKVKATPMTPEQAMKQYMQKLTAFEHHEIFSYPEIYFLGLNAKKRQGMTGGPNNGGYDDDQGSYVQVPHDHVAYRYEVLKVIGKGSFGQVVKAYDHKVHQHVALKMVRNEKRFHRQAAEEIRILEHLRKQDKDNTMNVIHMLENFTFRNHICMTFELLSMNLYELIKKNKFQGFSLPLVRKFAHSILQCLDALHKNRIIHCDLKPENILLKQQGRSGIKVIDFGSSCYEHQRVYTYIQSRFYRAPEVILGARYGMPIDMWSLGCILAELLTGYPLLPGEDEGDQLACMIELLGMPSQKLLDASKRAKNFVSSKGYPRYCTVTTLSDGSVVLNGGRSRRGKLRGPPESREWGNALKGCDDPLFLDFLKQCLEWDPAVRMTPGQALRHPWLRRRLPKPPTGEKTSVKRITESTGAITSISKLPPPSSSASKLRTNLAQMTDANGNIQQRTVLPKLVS
The note with it: at 1 µM.

Test [13] concerns the target T5, Dual specificity tyrosine-phosphorylation-regulated kinase 2 (Homo sapiens). Particulars: at 10 µM.
Test [14] concerns the target T6, Ephrin type-A receptor 1 (Homo sapiens) (UniProt P21709).
T6 sequence (whole entry): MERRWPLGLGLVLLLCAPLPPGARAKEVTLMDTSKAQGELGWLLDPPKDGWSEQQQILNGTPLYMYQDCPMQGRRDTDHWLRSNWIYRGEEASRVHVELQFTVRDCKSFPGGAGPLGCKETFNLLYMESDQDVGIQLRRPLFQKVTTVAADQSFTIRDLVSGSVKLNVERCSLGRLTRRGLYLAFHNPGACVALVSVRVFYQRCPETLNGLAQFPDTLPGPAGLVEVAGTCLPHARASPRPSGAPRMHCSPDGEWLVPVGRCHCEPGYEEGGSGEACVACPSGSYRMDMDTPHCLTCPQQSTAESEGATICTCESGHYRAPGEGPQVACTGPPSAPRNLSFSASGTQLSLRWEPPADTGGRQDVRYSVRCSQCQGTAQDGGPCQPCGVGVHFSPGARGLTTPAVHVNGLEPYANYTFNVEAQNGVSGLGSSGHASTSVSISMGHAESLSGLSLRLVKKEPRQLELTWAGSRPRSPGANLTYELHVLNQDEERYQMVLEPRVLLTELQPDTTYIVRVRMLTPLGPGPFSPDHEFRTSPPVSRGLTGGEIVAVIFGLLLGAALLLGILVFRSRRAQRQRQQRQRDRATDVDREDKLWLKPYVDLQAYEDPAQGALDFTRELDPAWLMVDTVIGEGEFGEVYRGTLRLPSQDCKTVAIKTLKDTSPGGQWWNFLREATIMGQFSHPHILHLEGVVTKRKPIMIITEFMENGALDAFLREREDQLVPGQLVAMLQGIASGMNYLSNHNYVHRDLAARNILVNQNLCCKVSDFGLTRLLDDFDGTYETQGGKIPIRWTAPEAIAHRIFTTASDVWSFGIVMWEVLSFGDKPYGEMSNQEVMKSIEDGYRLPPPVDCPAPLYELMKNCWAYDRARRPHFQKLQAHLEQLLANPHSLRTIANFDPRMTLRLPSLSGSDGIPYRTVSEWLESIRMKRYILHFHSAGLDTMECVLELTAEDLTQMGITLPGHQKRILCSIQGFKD
The note with it: at 1 µM.

Test [15] concerns the target T6, Ephrin type-A receptor 1 (Homo sapiens). Particulars: at 10 µM.
For test [16], the target named is Ephrin type-A receptor 2 (Homo sapiens) (UniProt P29317). Particulars: at 1 µM.
Chain of Ephrin type-A receptor 2 (Homo sapiens) (P29317 whole entry): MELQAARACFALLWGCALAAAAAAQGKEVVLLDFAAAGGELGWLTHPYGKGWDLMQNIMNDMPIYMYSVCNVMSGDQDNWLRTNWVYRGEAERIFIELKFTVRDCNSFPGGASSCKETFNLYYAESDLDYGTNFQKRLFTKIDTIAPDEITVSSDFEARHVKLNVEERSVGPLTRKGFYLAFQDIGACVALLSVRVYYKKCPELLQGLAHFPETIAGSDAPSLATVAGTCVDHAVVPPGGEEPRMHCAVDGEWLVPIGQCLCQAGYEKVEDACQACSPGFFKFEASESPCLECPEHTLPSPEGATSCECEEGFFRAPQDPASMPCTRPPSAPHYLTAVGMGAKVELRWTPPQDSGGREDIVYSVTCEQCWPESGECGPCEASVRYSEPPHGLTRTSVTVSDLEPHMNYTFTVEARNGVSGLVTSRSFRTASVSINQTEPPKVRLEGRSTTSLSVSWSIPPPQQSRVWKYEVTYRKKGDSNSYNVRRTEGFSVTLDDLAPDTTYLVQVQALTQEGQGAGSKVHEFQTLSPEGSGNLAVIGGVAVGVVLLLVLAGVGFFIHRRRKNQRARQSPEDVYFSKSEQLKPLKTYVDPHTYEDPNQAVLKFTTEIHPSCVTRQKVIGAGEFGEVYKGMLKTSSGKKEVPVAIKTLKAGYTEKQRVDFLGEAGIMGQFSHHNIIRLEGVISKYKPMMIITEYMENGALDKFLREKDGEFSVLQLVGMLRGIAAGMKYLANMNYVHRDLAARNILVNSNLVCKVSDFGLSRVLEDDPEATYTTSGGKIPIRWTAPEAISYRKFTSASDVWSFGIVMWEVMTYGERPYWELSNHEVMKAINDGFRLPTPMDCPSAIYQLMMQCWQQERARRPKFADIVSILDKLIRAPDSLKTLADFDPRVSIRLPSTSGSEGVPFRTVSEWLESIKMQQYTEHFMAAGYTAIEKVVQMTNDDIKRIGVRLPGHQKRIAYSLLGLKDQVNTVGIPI
Test [17] has the same target. The note with it: at 10 µM.
Test [18] has as its target T7, Ephrin type-A receptor 3 (Homo sapiens) (UniProt P29320).
T7 sequence (whole entry): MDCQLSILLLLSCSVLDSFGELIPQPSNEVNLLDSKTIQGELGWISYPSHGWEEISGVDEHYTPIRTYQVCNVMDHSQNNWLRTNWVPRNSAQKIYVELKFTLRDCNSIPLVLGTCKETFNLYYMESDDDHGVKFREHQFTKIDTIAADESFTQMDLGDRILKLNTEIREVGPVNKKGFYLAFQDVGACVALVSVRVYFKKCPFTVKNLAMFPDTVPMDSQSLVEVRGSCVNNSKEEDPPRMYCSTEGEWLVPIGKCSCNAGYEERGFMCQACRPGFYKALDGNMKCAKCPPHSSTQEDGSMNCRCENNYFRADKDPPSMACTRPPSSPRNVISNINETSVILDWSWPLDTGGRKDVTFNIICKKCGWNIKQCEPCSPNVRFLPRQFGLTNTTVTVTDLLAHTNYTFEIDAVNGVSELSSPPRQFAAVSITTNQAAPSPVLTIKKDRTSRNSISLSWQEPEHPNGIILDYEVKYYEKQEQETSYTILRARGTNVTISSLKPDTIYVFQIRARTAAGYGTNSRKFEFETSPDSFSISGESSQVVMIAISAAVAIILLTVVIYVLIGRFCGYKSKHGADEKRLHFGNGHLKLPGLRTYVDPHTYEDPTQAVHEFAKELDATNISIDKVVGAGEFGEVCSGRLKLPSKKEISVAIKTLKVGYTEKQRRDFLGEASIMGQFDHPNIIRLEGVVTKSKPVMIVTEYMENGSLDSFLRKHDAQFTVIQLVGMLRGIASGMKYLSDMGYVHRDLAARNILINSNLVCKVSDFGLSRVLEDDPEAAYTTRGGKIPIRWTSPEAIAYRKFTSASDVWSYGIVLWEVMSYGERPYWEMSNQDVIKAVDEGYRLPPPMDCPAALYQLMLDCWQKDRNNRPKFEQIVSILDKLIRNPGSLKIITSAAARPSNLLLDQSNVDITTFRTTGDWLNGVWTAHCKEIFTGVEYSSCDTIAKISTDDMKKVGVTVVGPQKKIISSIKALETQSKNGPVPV
The note with it: at 1 µM.

Chain of Death-associated protein kinase 1 (Homo sapiens) (P53355 whole entry, looked up): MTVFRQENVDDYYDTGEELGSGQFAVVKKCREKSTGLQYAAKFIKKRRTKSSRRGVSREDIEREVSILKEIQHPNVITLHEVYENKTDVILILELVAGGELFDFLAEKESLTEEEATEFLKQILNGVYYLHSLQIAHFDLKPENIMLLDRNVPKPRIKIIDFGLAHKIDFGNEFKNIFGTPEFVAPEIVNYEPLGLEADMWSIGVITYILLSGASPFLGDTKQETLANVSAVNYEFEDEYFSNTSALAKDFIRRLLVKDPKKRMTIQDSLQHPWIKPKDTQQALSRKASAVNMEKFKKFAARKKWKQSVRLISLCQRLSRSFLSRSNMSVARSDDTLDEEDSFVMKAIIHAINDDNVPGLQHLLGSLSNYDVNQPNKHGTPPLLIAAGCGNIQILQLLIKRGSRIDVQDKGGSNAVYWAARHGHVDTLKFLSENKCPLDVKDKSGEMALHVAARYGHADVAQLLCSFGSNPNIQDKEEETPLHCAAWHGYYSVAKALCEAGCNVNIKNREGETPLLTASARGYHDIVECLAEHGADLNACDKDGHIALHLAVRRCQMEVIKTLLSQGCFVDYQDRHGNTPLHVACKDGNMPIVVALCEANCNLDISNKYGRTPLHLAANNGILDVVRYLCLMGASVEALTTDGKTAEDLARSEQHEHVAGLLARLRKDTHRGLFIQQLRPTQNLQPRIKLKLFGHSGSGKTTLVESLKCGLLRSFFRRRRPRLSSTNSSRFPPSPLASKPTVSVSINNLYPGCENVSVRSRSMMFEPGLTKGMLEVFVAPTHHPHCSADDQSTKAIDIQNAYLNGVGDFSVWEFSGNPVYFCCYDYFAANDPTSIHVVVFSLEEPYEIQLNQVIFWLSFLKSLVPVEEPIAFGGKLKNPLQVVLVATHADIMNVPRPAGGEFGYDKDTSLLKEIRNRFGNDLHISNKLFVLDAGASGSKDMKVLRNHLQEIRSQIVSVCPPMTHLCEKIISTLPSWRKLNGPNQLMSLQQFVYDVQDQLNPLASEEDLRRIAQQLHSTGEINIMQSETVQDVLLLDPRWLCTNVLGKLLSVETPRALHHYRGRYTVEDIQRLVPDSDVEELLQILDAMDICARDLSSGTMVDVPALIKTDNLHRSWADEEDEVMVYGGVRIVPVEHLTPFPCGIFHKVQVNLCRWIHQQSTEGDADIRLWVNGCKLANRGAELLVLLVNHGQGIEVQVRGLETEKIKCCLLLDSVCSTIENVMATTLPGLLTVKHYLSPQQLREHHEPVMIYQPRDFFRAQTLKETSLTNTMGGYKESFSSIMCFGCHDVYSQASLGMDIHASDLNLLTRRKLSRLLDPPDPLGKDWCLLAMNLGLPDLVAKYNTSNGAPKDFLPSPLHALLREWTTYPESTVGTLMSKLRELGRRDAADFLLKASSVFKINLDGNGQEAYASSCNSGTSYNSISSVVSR

Consider `O=c1cc(-c2cccc3c2Sc2ccccc2S3)oc(N2CCOCC2)c1`, for which the residual activity in [1] is 81%; in test [2], 106%; in [3], 89%; in test [4], 118%; in test [5], 85%; in test [6], 93%. Moreover, the residual activity in test [7] turned out to be 100%; in [8], 120%; in [9], 105%; in test [10] it was 106%; in test [11], 93%; in test [12] it was 101%. The residual activity came to 95% in [13]; 105% in test [14]; 94% in test [15]; 100% in test [16]; 82% in test [17]; 100% in test [18].
Regarding `CC[n+]1c(/C=C/N(C)c2ccccc2)n(-c2ccccc2)c2ccc(-c3nc4ccccc4s3)cc21`, the residual activity in test [1] was 51%; in [2] it was 100%; in test [3], 99%; in test [4], 110%; in test [5] it was 102%; in test [6], 116%. Further, the residual activity in test [7] stood at 88%; in test [8], 120%; in test [9], 121%; in test [10], 119%; in test [11], 68%; in test [12], 99%. Besides, the residual activity was 103% in [13]; 100% in [14]; 100% in test [15]; 109% in [16]; 90% in test [17]; 116% in [18].
